ELG1 genotoxic: qHTS screen for small molecules that induce genotoxicity in human embryonic kidney (HEK293T) cells expressing luciferase-tagged ELG1; HEK293T ELG1-luciferase reporter, luminescence, 16 h; Potency, µM (doses to about 46 µM), inactives show top-dose activity change, positive = activation, most hits filed as activators; 330,000 tested, 1.3% active; AID 504466, 2011; further: % of control where 0% means no effect; nearly all actives have a fitted effect of over 60% in size
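After overnight (16 hr) compound treatment at 37 °C, ELG1-luciferase HEK293T cells were lysed with ONE-Glo; luminescence quantified 30 min later at room temperature.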
ELG1 DNA repair: qHTS screen for small molecules that inhibit ELG1-dependent DNA repair in human embryonic kidney (HEK293T) cells expressing luciferase-tagged ELG1 | HEK293T ELG1-luciferase reporter, luminescence, 16 h; DNA damage induced by 5-fluorouridine | Potency, µM (series often up to 46.1 µM), for the others: at the top dose activity change, negative = inhibition, hits mostly inhibitors | 330,000 tested, 2.3% active; further: on the % scale 0 is the no-effect control and ±100 the full control effect; nearly all actives have a fitted effect of over 55% in size
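Quantitative HTS, concentration-response format. 2,000 cells/well co-treated with 5-fluorouridine and compound, 16 hr in 5% CO2 at 37 °C; ONE-Glo luminescence read after 30 min.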
Rab9 promoter act: qHTS Assay for Rab9 Promoter Activators; Huh7 Rab9 promoter-luciferase reporter, luminescence, 24 h; Potency, µM (top dose mostly 9.22 µM), without a hit: at the highest dose activation, negative = inhibition, usual class: activators; 320,000 tested, 2.8% active; further: % of control where 0% means no effect; nearly all actives have a fitted effect of over 60% in size
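Huh7 cells stably carrying Rab9 promoter–luciferase reporter, plated 1500 cells/well, compound added after 2 h and incubated 24 h at 37 °C; luciferase luminescence then read after 10 min with detection reagent.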
NPC1 prom act: qHTS Assay for NPC1 Promoter Activators | Huh7 NPC1 promoter luciferase reporter, 24 h | Potency, µM (series often up to 9.22 µM), for inactives: at the highest dose activation, usual class: activators | 320,000 tested, 2.4% active; further: % of control where 0% means no effect; nearly all actives have a fitted effect of over 60% in size
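Quantitative HTS used a cell-based reporter: Huh7 cells stably bearing the NPC1 promoter upstream of luciferase were treated with compounds for 24 h, and promoter activation was read as luminescence.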
FLuc modulator: qHTS profiling assay for firefly luciferase inhibitor/activator using purifed enzyme and Km concentrations of substrates (counterscreen for miR-21 project); 360,000 tested, 6.9% active; Luciferin 4-monooxygenase (Photinus pyralis), P08659; AID 588342, 2011; purified FLuc, Km substrates, luminescence inhibition; Potency, µM (series often up to 57.5 µM), without a hit: top-dose activity change, negative = inhibition, usual class: inhibitors;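 further: plate controls were vehicle for no effect and reference inhibitor for full effect; nearly all actives have a fitted effect of over 55% in size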
Target sequence (P08659 whole entry, looked up): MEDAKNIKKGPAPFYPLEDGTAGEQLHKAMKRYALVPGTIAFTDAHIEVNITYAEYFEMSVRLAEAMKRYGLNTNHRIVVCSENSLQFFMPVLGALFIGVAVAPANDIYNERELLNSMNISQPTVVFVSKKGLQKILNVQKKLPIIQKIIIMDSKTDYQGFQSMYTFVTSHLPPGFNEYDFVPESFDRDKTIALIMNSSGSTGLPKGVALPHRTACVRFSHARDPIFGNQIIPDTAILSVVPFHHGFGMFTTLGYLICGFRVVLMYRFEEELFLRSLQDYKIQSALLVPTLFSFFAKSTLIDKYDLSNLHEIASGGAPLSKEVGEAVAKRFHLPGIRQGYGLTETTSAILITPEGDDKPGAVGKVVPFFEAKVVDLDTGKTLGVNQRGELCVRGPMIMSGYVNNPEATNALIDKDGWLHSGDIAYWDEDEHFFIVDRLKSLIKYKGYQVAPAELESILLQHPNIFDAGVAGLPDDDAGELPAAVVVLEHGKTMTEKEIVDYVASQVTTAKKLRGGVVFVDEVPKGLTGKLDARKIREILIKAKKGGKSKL
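Biochemical qHTS of compounds, final roughly 60 µM downward over six points, against 10 nM purified firefly luciferase using Km concentrations of substrates (10 uM D-luciferin, 10 uM ATP) in Tris acetate pH 7.5 buffer; luminescence output.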
SMN2 splice up: qHTS Assay for Enhancers of SMN2 Splice Variant Expression; HEK293 SMN2-luciferase splicing reporter, luminescence, 30-36 h; Potency, µM (top dose mostly 46.1 µM), for the others: at the highest dose activity change, positive = activation, most hits filed as activators; 210,000 tested, 2.8% active; AID 1458, 2008; further: % of control where 0% means no effect; nearly all actives have a fitted effect of over 55% in size
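HEK293 cells carry an SMN2 […]–luciferase reporter in which exon 7 inclusion puts luciferase in frame. Cells were plated 10-12 h before compound addition, then incubated 30-36 h at 37C. ONE-Glo luminescence was read; sodium butyrate at 4.5 mM final served as control.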
ELG1 FLuc counter: qHTS screen for small molecules that inhibit ELG1-dependent DNA repair: Hit Confirmation in Cell-Based Luciferin Assay; shares compounds with ELG1 DNA repair; cell-free firefly luciferase luminescence counter-screen, ViewLux; Potency, µM (titrated, usually from 46.1 µM), for inactives: top-dose activity change, negative = inhibition, usual class: inhibitors; 350 tested, 3% active; further: on the % scale 0 is the no-effect control and ±100 the full control effect
ELG1-Luc inh: HTS assay for small molecules that inhibit ELG1-dependent DNA repair in human embryonic kidney (HEK293T) cells expressing luciferase-tagged ELG1: Hit Confirmation. 670 tested, 68% active. HEK293T ELG1-luciferase levels, luminescence; cells co-treated with 5-fluorouridine. shares compounds with ELG1 DNA repair. Potency, µM (series often up to 46.1 µM), for the others: at the top dose activity change, negative = inhibition, usual class: inhibitors; further: on the % scale 0 is the no-effect control and ±100 the full control effect; nearly all actives have a fitted effect of over 55% in size
ELG1 MMS Luc: confirmation of human ELG1 repair inhibitors, MMS stimulated. 670 tested, 53% active. shares compounds with ELG1 DNA repair. HEK293T luciferase-tagged ELG1 level, MMS stimulated. AID 624249. Potency, µM (highest dose often 46.1 µM), inactives show at the top dose activity change, negative = inhibition, actives largely listed as inhibitors; further: on the % scale 0 is the no-effect control and ±100 the full control effect; nearly all actives have a fitted effect of over 60% in size
ELG1 5-FU: qHTS screen for small molecules that inhibit ELG1-dependent DNA repair: Hit Confirmation with 5FU Viability; shares compounds with ELG1 DNA repair; cell viability with 5-FU, ELG1-dependent repair; AID 624250, 2012; Potency, µM (series often up to 46.1 µM), inactives show at the top dose activity change, negative = viability loss, hits mostly cytotoxic; 670 tested, under 10 active;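 further: ELG1-luc HEK293T cells cotreated with 5-fluorouridine at 10 µM final; viability measured 16 h after compound addition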
ELG1 MMS cell: qHTS screen for small molecules that inhibit ELG1-dependent DNA repair: Hit Confirmation with MMS Viability; Potency, µM (highest dose often 46.1 µM), inactives show at the top dose activity change, negative = viability loss, hits mostly cytotoxic; shares compounds with ELG1 DNA repair; AID 624251, 2012; 670 tested, 33% active; Cell viability with MMS, ELG1-dependent DNA repair;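 further: ELG1-luc HEK293T cells co-treated with 10 µM MMS; viability read 16 h after compound addition; on the % scale 0 is the no-effect control and ±100 the full control effect; nearly all actives have a fitted effect of over 60% in size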
Cell viab unstim: qHTS screen for small molecules that inhibit ELG1-dependent DNA repair: Hit Confirmation with Unstimulated Viability Assay; shares compounds with ELG1 DNA repair; AID 624252, 2012; cell viability counter-screen, unstimulated, luminescence; 900 tested, 8% active; Potency, µM (top dose mostly 45.9 µM), without a hit: at the top dose activity change, negative = loss of viability, actives largely listed as cytotoxic;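 further: compound exposure lasted 16 hours before reading; on the % scale 0 is the no-effect control and ±100 the full control effect; nearly all actives have a fitted effect of over 55% in size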
FLuc enzyme: qHTS screen for small molecules that inhibit ELG1-dependent DNA repair: Hit Confirmation in Biochemical Luciferin Assay. shares compounds with ELG1 DNA repair. purified firefly luciferase, luminescence counter-screen. Potency, µM (top dose mostly 57.5 µM), for inactives: top-dose activity, negative = inhibition, hits mostly inhibitors. 350 tested, 10% active. AID 624253, 2012; further: on the % scale 0 is the no-effect control and ±100 the full control effect
Numbers without * were called inactive; ? = inconclusive; · = no result given. A selection: hits, their analogues and other compounds. The true share with any hit is near 9.2%. The call rests on the fitted dose curve; in most records, active means well fitted curve in the direction sought with a large enough effect; inconclusive means small, poorly fitted or top-dose-only effect, or another doubt; inactive means no such curve, though single readings can be large; an effect the other way counts as inactive or inconclusive. Potency means the concentration at half of the fitted maximal effect.

SMILES | ELG1 genotoxic | ELG1 DNA repair | Rab9 promoter act | NPC1 prom act | FLuc modulator | SMN2 splice up | ELG1-Luc inh | ELG1 MMS Luc | ELG1 5-FU | ELG1 MMS cell | Cell viab unstim | others
CC(=O)c1ccc(NC(=O)C(NC(=O)c2ccccc2)=C(C)C)cc1 | 0% | 11% | -3% | 1% | -1% | -2% | · | · | · | · | ·
COc1ccc(/C=C/c2cnc3ccccc3n2)cc1OC | · | · | · | · | · | · | · | · | · | · | -4% | ELG1 FLuc counter=-8%;FLuc enzyme=0.21µM*
COc1cccc(-c2cncnc2NCCc2cnc[nH]2)c1 | · | · | · | · | · | -7% | 1.4µM* | ? | 0% | 2% | ?
c1nc(CCO[C@H]2CCCCO2)cc2cc3c(cc12)OCO3 | ? | ? | · | · | · | · | · | · | · | · | -4% | ELG1 FLuc counter=-39%;FLuc enzyme=0.65µM*
c1ccc(CC2CCN(c3ncnc4sccc34)CC2)cc1 | -5% | 1.6µM* | -29% | -37% | -14% | -41% | 23% | 1.6µM* | -10% | 2µM* | ? | ELG1 FLuc counter=31%;FLuc enzyme=?
COc1ccc(CN(C)C(=O)c2cc(-c3ccc(OC)c(OC)c3)nc3ccccc23)c(OC)c1 | 7% | 2% | 0% | -3% | 1% | · | · | · | · | · | ·
Nc1ncnc(N2CCc3ccccc32)c1[N+](=O)[O-] | -20% | 1.8µM* | -27% | 9% | -1% | 3% | 1.6µM* | 7.9µM* | -10% | -3% | -19%
CN(C)c1ccc(/C=C/c2ccnc3ccc(F)cc23)cc1 | · | · | · | · | · | · | · | · | · | · | -14% | ELG1 FLuc counter=-8%;FLuc enzyme=0.18µM*
COc1ccc(C(=O)N2CCc3cc(OC)c(OC)cc3C2COc2ccc3c(C)cc(=O)oc3c2)c(OC)c1 (centres undefined) | · | · | · | · | 0% | 6% | · | · | · | · | ·
Cc1ccc2c(c1)C1CC(C)(O2)N(c2cccc(C(=O)N3CCN(c4ccccn4)CC3)c2)C(=O)N1 (centres undefined) | -18% | -9% | -3% | 1% | 0% | · | · | · | · | · | ·
CS(=O)(=O)N1CCCC(c2nc(-c3ccc(S(=O)(=O)NCc4ccccc4)cc3)no2)C1 (centres undefined) | -12% | 3.7µM* | -18% | -13% | 7% | -69% | 14µM* | 2µM* | -20% | 2µM* | 14µM*
CS(=O)(=O)c1ccccc1C(=O)Nc1ccc(S(=O)(=O)N2CCCC2)cc1 | 1% | -4% | · | · | · | · | · | · | · | · | ·
Cc1ccc(NC(=O)Nc2cn(CC(C)C)c(=O)c3ccccc23)cc1N(C)C | · | · | · | · | -14% | · | · | · | · | · | ·
Cc1ccc(OCC(=O)Nc2ccc3nn(-c4ccc(Cl)cc4)nc3c2)cc1 | · | · | · | · | 2% | -16% | · | · | · | · | ·
COc1ccc(CCNC(=O)/C=C/c2ccc3ccccc3n2)cc1OC | -14% | ? | -11% | -7% | 1% | · | · | · | · | · | ·
O=C(Nc1ccc(F)cc1)N(CCCN1CCOCC1)Cc1cc2cc3c(cc2[nH]c1=O)OCO3 | 15% | -9% | 1% | -4% | 3% | -35% | ? | 21% | 9% | -8% | ? | ELG1 FLuc counter=34%;FLuc enzyme=-9%
C/C(CC(=O)Nc1ccc(N(C)C)cc1)=N\NC(=O)c1ccccn1 | ? | ? | 4% | 16% | ? | -6% | · | · | · | · | ·
CCCCN(C(=O)C1CC(=O)N(Cc2ccc(C)cc2)C1)c1c(N)n(CCCC)c(=O)[nH]c1=O (centres undefined) | 3% | -3% | 0% | 1% | 1% | · | · | · | · | · | ·
CCN(CC)S(=O)(=O)c1ccc2[nH]cc(C(=O)NC3CC3)c(=O)c2c1 | 0% | 15% | -5% | 0% | -15% | · | · | · | · | · | ·
Cc1ccc2c(c1)N=C(c1ccc(F)cc1)CO2 | ? | ? | 3.2µM* | 4µM* | 4.3µM* | 16% | · | · | · | · | ·
COc1ccc(-n2cc(C(=O)NCCc3ccc(C)cc3)c3ccccc3c2=O)cc1 | · | · | · | · | -11% | · | · | · | · | · | ·
